The target of this experiment is COPS5 (UniProt Q92905). The experiment can be described thus: log2 ratio of Biotin-Ahx-Ub-VS probe labelling (fragment/DMSO); higher = less target engagement (more negative = stronger competition), active = hit call of the paper (q ≤ 0.05, log2 ratio ≤ -1). To be noted: compound concentration: 200 uM; treatment time: 3 h. Here is the method:
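Competitive ABPP in HEK293T cell lysate. Lysates were treated with each chloroacetamide fragment at 200 µM for 3 h, then with Biotin-Ahx-Ub-VS (0.5 µM, 1 h), NeutrAvidin-enriched and analysed by diaPASEF LC-MS/MS. Protein LFQ was median-normalised; average log2 ratio is fragment/DMSO from an unpaired t-test (n=3 treated, n=44 DMSO). Hits: q ≤ 0.05, log2 ratio ≤ -1, unique peptides ≥ 2.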
Chain of COPS5 (Q92905 whole entry, looked up, the tested form may be a part): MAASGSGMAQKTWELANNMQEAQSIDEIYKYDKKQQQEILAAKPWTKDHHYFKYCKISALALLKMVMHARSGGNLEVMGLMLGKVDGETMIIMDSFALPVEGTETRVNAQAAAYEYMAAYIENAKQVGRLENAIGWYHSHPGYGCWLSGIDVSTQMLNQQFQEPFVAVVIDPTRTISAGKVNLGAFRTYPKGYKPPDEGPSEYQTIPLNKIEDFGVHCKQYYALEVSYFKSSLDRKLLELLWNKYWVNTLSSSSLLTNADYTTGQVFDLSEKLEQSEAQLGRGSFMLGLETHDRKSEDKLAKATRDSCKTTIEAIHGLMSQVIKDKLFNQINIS
Take `CC1(NC(=O)CCl)CCS(=O)(=O)C1` (stereo not given): the “log2 ratio of Biotin-Ahx-Ub-VS probe labelling” value (from here on “log2 ratio”) is 0.0148 (inactive).
Consider `Cl.O=C(CCl)N[C@H]1C[C@@H](n2cccn2)C1`, for which the “log2 ratio” value was -0.0476 (inactive).
For the compound `O=C(CCl)N1CCC(S(=O)(=O)c2ccc(F)cc2)CC1`, the “log2 ratio” value is -0.0227 (inactive).
As for `Cc1ccc(N(CCC#N)C(=O)CCl)cc1C`, the “log2 ratio” value is 0.127 (inactive).
Regarding `O=C(CCl)NCc1ccc(N2CCOCC2)nc1`, the “log2 ratio” value was 0.0899 (inactive).
On to `O=C(CCl)N1CCN(C(=O)N2CCCCC2)CC1`, for which the “log2 ratio” value was -0.16 (inactive).
`Cc1cc(CC(C)NC(=O)CCl)n[nH]1` (stereo not given): the “log2 ratio” value was 0.0799 (inactive).
Then `O=C(CCl)N1CCC(=C(F)CO)C1`, with -0.253 (inactive).
Regarding `O=C(CCl)N1CCC(C(=O)N2CCCC2)CC1`, the “log2 ratio” value is -0.223 (inactive).
As for `CC(NC(=O)CCl)c1ccc2[nH]ncc2c1` (stereo not given), the “log2 ratio” value is -0.00941 (inactive).
Consider `O=C(CCl)N1CCCCC12CCOCC2`, for which the “log2 ratio” value was 0.0647 (inactive).
The result for `C#Cc1cccc(NC(=O)CCl)c1` reads -0.274 (inactive).
In the case of `Cc1ccc(C(=O)NCCNC(=O)CCl)cc1`, the “log2 ratio” value is -0.05 (inactive).
Regarding `CN(C(=O)CCl)c1nc2ccccc2s1`, the “log2 ratio” value was -0.0311 (inactive).
Turning to `Cc1n[nH]c(=O)c2c(NC(=O)CCl)oc(C)c12`, the “log2 ratio” value was 0.0565 (inactive).
Then `COc1ccc(-c2csc(NC(=O)CCl)n2)cc1`, with 0.189 (inactive); and `N#Cc1cnn(-c2ccccc2)c1NC(=O)CCl`, with -0.123 (inactive).
For the compound `O=C(CCl)N1CCCCCC1c1ncon1` (stereo not given), the “log2 ratio” value was 0.187 (inactive).
As for `O=C(CCl)N(C1=CCCCC1)C1CC1`, the “log2 ratio” value was -0.00116 (inactive).
For the compound `O=C(CCl)NCc1cccc(N2CCCC2=O)c1`, the “log2 ratio” value was -0.0124 (inactive).
As for `Cl.O=C(CCl)NCCc1ncc(F)cc1F`, the “log2 ratio” value was 0.213 (inactive).
The result for `Cl.Cn1nccc1C(NC(=O)CCl)c1ccccc1` (stereo not given) reads 0.313 (inactive); that for `COCC[C@@H](NC(=O)CCl)c1ccccc1`, 0.222 (inactive).
Turning to `O=C(CCl)N1CCC(C(O)c2ccc(F)cc2)CC1` (stereo not given), the “log2 ratio” value was -0.113 (inactive).
Take `O=C(CCl)NC1CCS(=O)(=O)c2ccccc21` (stereo not given): the “log2 ratio” value is 0.159 (inactive).
In the case of `O=C(CCl)Nc1ccc(N2CCCC2=O)cc1`, the “log2 ratio” value was 0.31 (inactive).
In the case of `O=C(CCl)Nc1cc2c(cc1Cl)OCCO2`, the “log2 ratio” value was 0.135 (inactive).
On to `O=C(CCl)N1CCCN(C(=O)c2ccc(Cl)cc2)CC1`, for which the “log2 ratio” value was 0.0384 (inactive).
With `Cc1ccccc1CN(C)C(=O)CCl`, the “log2 ratio” value was 0.0682 (inactive).
On to `O=C(CCl)Nc1cc2c(cc1Cl)OCCCO2`, for which the “log2 ratio” value was -0.0643 (inactive).
With `Cl.O=C(CCl)N1CCn2ncc(O)c2C1`, the “log2 ratio” value is 0.242 (inactive).
As to `O=C(CCl)N1CCC(c2noc3cc(F)ccc23)CC1`, the “log2 ratio” value was 0.00234 (inactive).
Then `Cc1ccccc1C1(CNC(=O)CCl)CCOCC1`, with 0.211 (inactive); and `O=C(CCl)Nc1ccccc1C(F)(F)F`, with 0.00522 (inactive).
As for `O=C(CCl)NC1CCOc2ccccc21` (stereo not given), the “log2 ratio” value is -0.296 (inactive).
The result for `Cl.O=C(CN1CCN(C(=O)CCl)CC1)Nc1ccc(F)cc1` reads 0.0025 (inactive); that for `O=C(CCl)NCc1cccc(F)c1`, 0.17 (inactive).
As for `C/C(=C\CNC(=O)CCl)c1cnn(C)c1.Cl`, the “log2 ratio” value is -0.0819 (inactive).
Consider `Cc1cccc2nc(CCNC(=O)CCl)cn12.Cl`, for which the “log2 ratio” value was -0.0623 (inactive).
In the case of `CC(NC(=O)CCl)c1cccc(Cl)c1` (stereo not given), the “log2 ratio” value is -0.0887 (inactive).
